This note sets out measurements from PubChem BioAssay (EPA / NIEHS).

Assay [1] concerns the target human Constitutive Androstane Receptor (CAR), NR1I3 (gene 9970) (UniProt Q14994). Briefly: NVS_NR_hCAR_Antagonist: NovaScreen (NVS) Nuclear Receptor Binding Assay for human Constitutive Androstane Receptor Antagonism (CAR) (AID 2283344). The essentials:
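Cell-free TR-FRET binding read 1 h after dosing, antagonist mode; loss of signal versus DMSO baseline. Primary screen in duplicate at a single 25 uM; actives retested in concentration series.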

The target of assay [2] is bovine Estrogen Receptor (ER), ESR1 (gene 407238) (UniProt P49884). Briefly: NVS_NR_bER: NovaScreen (NVS) Nuclear Receptor Binding Assay for bovine Estrogen Receptor (ER) (AID 2283345).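 Also: actives lower the bound radioligand count which means they displace the ER ligand.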 The essentials:
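Displacement of a radioligand from estrogen receptor in bovine uterine membrane preparations; scintillation signal taken at 18 hours, DMSO as baseline. Single-concentration duplicates (25 uM) preceded concentration-response follow-up of actives.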

Assay [3] deals with Bile acid receptor (Homo sapiens) (UniProt Q96RI1). Briefly: NVS_NR_hFXR_Agonist: NovaScreen (NVS) Nuclear Receptor Binding Assay for human Farnesoid X Receptor Agonism (FXR) (AID 2283347). The essentials:
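Cell-free TR-FRET binding assay with extracted human FXR protein, agonist format, read 1 h after dosing. Primary screen at 25 uM single concentration in duplicate, actives retested in concentration series; gain of signal versus DMSO.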

Assay [4] deals with Estrogen receptor (Homo sapiens) (UniProt P03372). Briefly: OT_ER_ERaERa_1440: Odyssey Thera (OT) 24-hour HEK293T Protein-Complementation Assay for Estrogen Receptor-alpha/-alpha Homodimer (AID 2283349).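 Also: hits raise fluorescence above DMSO for agonists and antagonists alike.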 The gist of the method: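 Readout is the rise in mean fluorescence from reporter fragment complementation when ERα LBD (aa 310-547) units dimerize in HEK293T cells. Measured 24 h after dosing and analysed as increase over DMSO control.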
Chain of Estrogen receptor (Homo sapiens) (P03372 whole entry, looked up, the tested form may be a part): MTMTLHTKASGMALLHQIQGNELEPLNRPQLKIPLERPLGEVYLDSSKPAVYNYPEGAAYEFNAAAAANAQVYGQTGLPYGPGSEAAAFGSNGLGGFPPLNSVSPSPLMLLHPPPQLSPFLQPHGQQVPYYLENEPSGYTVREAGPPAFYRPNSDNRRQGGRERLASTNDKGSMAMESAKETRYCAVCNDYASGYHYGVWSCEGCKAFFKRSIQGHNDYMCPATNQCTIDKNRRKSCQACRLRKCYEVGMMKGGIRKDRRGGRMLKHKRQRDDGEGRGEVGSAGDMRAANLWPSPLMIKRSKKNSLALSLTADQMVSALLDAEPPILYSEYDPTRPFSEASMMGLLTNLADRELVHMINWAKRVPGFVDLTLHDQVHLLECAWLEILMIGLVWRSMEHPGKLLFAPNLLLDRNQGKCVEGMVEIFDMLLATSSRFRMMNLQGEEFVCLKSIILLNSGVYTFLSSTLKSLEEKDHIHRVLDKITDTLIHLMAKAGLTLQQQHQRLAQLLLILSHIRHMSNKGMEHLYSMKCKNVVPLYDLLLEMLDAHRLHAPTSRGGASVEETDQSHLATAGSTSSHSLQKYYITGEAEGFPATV

The target in assay [5] is Androgen Receptor/SRC-1 Co-activator, AR (gene 367) (UniProt P10275). Briefly: OT_AR_ARSRC1_0960: Odyssey Thera (OT) 16-hour HEK293T Protein-Complementation Assay for Androgen Receptor/SRC-1 Co-activator (AID 2283353).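 Also: actives raise the signal above DMSO so potency reflects increased AR and SRC-1 complex.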 The essentials: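 HEK293T cells stably expressing AR and SRC-1 fused to Venus YFP fragments, imaged 16 h after dosing. Nuclear/cytoplasmic fluorescence ratio at 488 nm from at least 400 cells per image; gain of signal relative to DMSO.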
Chain of Androgen Receptor/SRC-1 Co-activator, AR (gene 367) (P10275 whole entry, looked up, the tested form may be a part): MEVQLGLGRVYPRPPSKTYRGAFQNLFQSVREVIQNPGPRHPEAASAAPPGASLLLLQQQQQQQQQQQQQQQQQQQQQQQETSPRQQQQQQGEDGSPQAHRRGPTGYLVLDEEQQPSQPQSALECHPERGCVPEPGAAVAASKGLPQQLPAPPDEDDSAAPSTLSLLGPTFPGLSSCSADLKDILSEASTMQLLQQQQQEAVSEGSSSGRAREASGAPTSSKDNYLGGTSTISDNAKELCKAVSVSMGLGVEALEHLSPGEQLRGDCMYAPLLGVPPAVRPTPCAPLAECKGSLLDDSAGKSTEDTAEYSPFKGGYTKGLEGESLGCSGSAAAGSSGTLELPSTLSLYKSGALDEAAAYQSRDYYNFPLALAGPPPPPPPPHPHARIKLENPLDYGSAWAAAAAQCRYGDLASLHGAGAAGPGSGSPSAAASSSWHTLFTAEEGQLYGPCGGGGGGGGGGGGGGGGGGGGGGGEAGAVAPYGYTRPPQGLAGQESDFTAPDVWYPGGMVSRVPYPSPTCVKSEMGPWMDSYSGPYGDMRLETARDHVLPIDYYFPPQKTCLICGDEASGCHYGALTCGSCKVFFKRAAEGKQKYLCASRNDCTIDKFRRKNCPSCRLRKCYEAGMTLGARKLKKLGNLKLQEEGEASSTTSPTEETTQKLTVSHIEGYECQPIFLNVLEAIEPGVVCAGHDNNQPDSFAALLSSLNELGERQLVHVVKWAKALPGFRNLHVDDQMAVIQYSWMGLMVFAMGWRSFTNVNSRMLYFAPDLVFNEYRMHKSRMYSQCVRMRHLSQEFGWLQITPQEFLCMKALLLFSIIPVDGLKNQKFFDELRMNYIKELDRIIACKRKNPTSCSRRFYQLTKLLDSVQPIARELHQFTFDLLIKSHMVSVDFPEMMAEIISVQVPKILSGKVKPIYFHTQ

The target in assay [6] is T1, Estrogen receptor (Homo sapiens) + Estrogen receptor beta (Homo sapiens) (UniProt P03372+Q92731). Briefly: OT_ER_ERaERb_1440: Odyssey Thera (OT) 24-hour HEK293T Protein-Complementation Assay for Estrogen Receptor-alpha/-beta Homodimer (AID 2283356).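 Also: heteromer of ER alpha and ER beta binding domains; hits raise reporter fluorescence and both agonists and antagonists give an increase.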 The essentials: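 Heterodimerisation of ERα (aa 310-547) and ERβ (aa 263-489) ligand binding domains was tracked as fluorescence gain in stably transfected HEK293T cells following 24 h dosing, normalised to DMSO controls.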
T1 sequence (P03372 whole entry, looked up, the tested form may be a part): as the sequence (P03372 whole entry, looked up, the tested form may be a part) above
T1 sequence (Q92731 whole entry, looked up, the tested form may be a part): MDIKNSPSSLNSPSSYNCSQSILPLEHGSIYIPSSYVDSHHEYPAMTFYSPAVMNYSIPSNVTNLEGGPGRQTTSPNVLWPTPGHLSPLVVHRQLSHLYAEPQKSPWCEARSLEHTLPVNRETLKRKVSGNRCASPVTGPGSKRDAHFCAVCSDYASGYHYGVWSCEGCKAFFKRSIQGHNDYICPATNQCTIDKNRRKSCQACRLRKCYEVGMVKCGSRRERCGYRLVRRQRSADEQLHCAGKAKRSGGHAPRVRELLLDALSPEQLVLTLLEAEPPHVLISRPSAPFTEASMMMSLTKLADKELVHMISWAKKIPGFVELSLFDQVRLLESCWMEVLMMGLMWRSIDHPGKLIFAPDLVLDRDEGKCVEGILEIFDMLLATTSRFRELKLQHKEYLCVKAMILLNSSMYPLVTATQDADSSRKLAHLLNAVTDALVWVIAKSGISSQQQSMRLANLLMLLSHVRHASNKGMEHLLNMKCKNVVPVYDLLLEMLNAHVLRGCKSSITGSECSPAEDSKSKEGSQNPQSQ

The target in assay [7] is Estrogen receptor beta (Homo sapiens) (UniProt Q92731). As to the kind of experiment: OT_ER_ERbERb_0480: Odyssey Thera (OT) 8-hour HEK293T Protein-Complementation Assay for Estrogen Receptor-beta/-beta Homodimer (AID 2283357).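 Also: active means signal gain over DMSO baseline.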 The gist of the method: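 Readout: increase in mean fluorescence intensity (nucleus for agonists; nucleus plus cytoplasm for antagonists) relative to DMSO, from a reporter-fragment complementation of human ER-beta LBD homodimer in HEK293T cells dosed 8 hours.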
Chain of Estrogen receptor beta (Homo sapiens) (Q92731 whole entry, looked up, the tested form may be a part): as above

Assay [8] has as its target human Peroxisome Proliferator-activated Receptor alpha (PPARa), PPARA (gene 5465) (UniProt Q07869). As to the kind of experiment: NVS_NR_hPPARa: NovaScreen (NVS) Nuclear Receptor Binding Assay for human Peroxisome Proliferator-activated Receptor alpha (PPARa) (AID 2283359).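 Also: activity means loss of TR-FRET signal versus DMSO baseline.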 The gist of the method:
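Cell-free binding assay with extracted human protein, read by TR-FRET 1 h after chemical dosing. Loss of signal relative to DMSO baseline indicates binding. Primary screen used duplicate single concentration (25 uM); actives followed up in concentration series.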

For assay [9], the target named is Voltage-gated inwardly rectifying potassium channel KCNH2 (Homo sapiens) (UniProt Q12809). Briefly: NVS_IC_hKhERGCh: NovaScreen (NVS) Ion Channel Assay for human Potassium Channel ERG (KhERGCh) (AID 2283333). The essentials: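 Cell-free radioligand competition binding on hERG protein extracted from CHO cells, read by filter-based scintillation counting 0.75 h after dosing. Primary screen at 25 uM in duplicate, actives followed in concentration series. Signal loss fitted versus DMSO.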

The target in assay [10] is chimpanzee Androgen Receptor (AR), AR (gene 747460) (UniProt O97775). Briefly: NVS_NR_cAR: NovaScreen (NVS) Nuclear Receptor Binding Assay for chimpanzee Androgen Receptor (AR) (AID 2283346).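 Also: radioligand displacement from AR measured by scintillation counting in a cell-free assay.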 The essentials:
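Cell-free radioligand displacement using receptor protein extracted from Sf9/Sf21 cells; bound radioligand measured by scintillation counting 72 hours after chemical dosing. Loss of signal versus DMSO baseline indicates binding; primary screen single-concentration in duplicate at 25 uM, actives followed in concentration series.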

In assay [11] the target is Estrogen receptor (Homo sapiens) (UniProt P03372). As to the kind of experiment: OT_ER_ERaERa_0480: Odyssey Thera (OT) 8-hour HEK293T Protein-Complementation Assay for Estrogen Receptor-alpha/-alpha Homodimer (AID 2283351).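 Also: rise in fluorescence from reassembled reporter fragments on ERα LBD homodimer in nucleus or whole cell.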 The essentials:
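The readout is complementation of fragments fused to the human ER alpha ligand-binding domain (aa 310-547), stably expressed in HEK293T cells. After 8 h of exposure, the increase in nuclear/cytoplasmic fluorescence was measured by laser scanning cytometry and fitted relative to DMSO.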

Assay [12] has as its target T1, Estrogen receptor (Homo sapiens) + Estrogen receptor beta (Homo sapiens). As to the kind of experiment: OT_ER_ERaERb_0480: Odyssey Thera (OT) 8-hour HEK293T Protein-Complementation Assay for Estrogen Receptor-alpha/-beta Heterodimer (AID 2283352). The essentials:
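Increase in mean fluorescence intensity, measured by laser scanning plate cytometry, reported ER-alpha/ER-beta LBD complementation in HEK293T cells after 8 h chemical exposure. DMSO served as baseline; basal signal is low, punctate and cytoplasmic.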

The target in assay [13] is rat Peripheral-type Benzodiazepine Receptor (PBR), Tspo (gene 24230) (UniProt P16257). As to the kind of experiment: NVS_MP_rPBR: NovaScreen (NVS) Membrane Protein Assay for rat Peripheral-type Benzodiazepine Receptor (PBR) (AID 2283335). The essentials:
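Rat kidney membranes; radioligand binding with displacement, filter-based scintillation counting, 1 h incubation. Primary screen in duplicate at 25 uM, actives followed in concentration series; loss of binding vs DMSO.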

Assay [14] can be described thus: NVS_IC_rCaBTZCHL: NovaScreen (NVS) Ion Channel Assay for Calcium Channel, Type L, Benzothiazepine Site (CaBTZCHL) (AID 2283337). The essentials:
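Radioligand displacement at the benzothiazepine site using rat cortical membranes; bound label measured by filtration and scintillation counting 1.5 h after dosing. Single-point 25 uM in duplicate, then concentration series; DMSO baseline.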

Molecules are shown by their SMILES. “And” between values parts separate entries of the source, which are not always exact repeats. Equal entries are not always repeated. Inconclusive results are not listed. Some structures have more than one record in an assay (separate samples or runs), and their calls can disagree. The source made the active and inactive calls. The calls were made as follows: active = hit-call score of the fitted dose curve at least 0.9, where 1 is the maximum; inconclusive = response in the unintended direction; inactive = score below 0.9.

Chain of bovine Estrogen Receptor (ER), ESR1 (gene 407238) (P49884 whole entry, looked up): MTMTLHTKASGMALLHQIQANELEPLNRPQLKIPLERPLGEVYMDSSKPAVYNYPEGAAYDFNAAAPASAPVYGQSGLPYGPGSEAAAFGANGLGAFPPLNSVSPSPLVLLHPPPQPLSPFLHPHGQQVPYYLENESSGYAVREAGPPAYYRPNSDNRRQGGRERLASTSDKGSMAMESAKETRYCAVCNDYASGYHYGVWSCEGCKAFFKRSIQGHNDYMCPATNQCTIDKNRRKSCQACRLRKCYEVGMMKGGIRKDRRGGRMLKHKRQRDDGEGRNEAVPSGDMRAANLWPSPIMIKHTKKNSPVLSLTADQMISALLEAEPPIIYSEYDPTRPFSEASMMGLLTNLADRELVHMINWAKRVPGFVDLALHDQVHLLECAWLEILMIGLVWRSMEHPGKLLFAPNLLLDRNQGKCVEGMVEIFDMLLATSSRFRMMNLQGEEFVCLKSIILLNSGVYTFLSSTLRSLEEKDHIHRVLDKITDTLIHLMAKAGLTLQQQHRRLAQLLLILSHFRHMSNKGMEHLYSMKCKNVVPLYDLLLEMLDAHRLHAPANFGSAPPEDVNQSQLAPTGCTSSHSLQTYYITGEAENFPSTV
Chain of rat Peripheral-type Benzodiazepine Receptor (PBR), Tspo (gene 24230) (P16257 whole entry, looked up): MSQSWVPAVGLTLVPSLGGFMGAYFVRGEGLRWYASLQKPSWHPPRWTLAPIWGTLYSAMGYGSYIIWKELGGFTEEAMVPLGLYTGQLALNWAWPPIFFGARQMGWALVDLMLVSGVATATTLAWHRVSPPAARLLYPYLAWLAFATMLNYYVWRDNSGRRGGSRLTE
Chain of Bile acid receptor (Homo sapiens) (Q96RI1 whole entry, looked up): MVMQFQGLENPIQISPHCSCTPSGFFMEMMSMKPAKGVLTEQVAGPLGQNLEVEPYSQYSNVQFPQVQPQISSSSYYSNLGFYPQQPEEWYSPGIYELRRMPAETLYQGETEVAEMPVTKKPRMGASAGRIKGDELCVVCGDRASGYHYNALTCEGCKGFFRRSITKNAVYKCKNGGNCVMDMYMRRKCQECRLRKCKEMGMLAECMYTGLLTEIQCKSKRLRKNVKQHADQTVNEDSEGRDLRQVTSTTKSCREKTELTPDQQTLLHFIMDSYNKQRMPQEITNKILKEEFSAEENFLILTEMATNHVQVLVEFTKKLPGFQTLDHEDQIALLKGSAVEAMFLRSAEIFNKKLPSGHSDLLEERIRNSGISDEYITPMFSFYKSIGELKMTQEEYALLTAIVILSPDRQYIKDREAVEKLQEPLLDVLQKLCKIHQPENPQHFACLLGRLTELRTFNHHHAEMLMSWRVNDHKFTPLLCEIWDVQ
Chain of human Constitutive Androstane Receptor (CAR), NR1I3 (gene 9970) (Q14994 whole entry, looked up): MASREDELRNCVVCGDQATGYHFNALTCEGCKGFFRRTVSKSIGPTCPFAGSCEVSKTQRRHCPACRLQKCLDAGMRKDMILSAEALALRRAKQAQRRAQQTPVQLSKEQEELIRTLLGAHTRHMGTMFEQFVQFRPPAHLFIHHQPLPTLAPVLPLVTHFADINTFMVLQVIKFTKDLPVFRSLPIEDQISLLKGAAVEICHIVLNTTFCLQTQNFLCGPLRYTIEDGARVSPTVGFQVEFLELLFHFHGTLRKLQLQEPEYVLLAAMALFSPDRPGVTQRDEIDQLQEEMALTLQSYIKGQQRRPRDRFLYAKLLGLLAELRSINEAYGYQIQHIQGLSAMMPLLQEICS

With `ClC1=C(Cl)C2(Cl)C3C(Cl)C(Cl)CC3C1(Cl)C2(Cl)Cl` (stereo unspecified), the outcome in [1], in assay [2], in assay [3], in [4], in assay [6] and in assay [7] was inactive. Also, the result in [8] was inactive. Also, in assay [5], the AC50 is 38.1 µM (active).
Consider `CCCCCCCc1ccc(O)cc1`, for which the AC50 is 766 nM (active) in [9]; 106 nM (active) in assay [2]; 24.5 µM (active) and 23.2 µM (active) in assay [4]; 26.1 µM (active) and 23.4 µM (active) and 23.6 µM (active) in [11]; 12.7 µM (active) and 12.5 µM (active) in assay [12]; 72 µM (active) and 72.7 µM (active) and 73.8 µM (active) in assay [5]. The AC50 in [6] was 15.3 µM (active) and 11.3 µM (active); in assay [7], 12.2 µM (active) and 13.3 µM (active) and 12.3 µM (active). In addition, the molecule was called inactive in assay [2], in assay [10], in assay [4], in assay [11], in assay [12] and in assay [5]. Moreover, the outcome in [6] and in [7] was inactive.
As for `CCCCOCCOP(=O)(OCCOCCCC)OCCOCCCC`, in assay [13], the AC50 is 7.47 µM (active) and 7.45 µM (active). Further, the result in assay [14], in [4], in assay [11], in [6] and in assay [7] was inactive.
In the case of `Nc1ccc(Sc2ccc(N)cc2)cc1`, the outcome in assay [2] was inactive.
As to `Cc1ccc([N+](=O)[O-])cc1C`, the molecule was called inactive in [4], in [12], in [6] and in assay [7].
Consider `CCNc1nc(Cl)nc(NC(C)(C)C)n1`, for which the molecule was classed as inactive in assay [2], in assay [4], in assay [11], in assay [12], in [5] and in [6]. Besides, in assay [7], the molecule was classed as inactive.
Consider `O=P1(N(CCCl)CCCl)NCCCO1` (stereo unspecified), for which the outcome in [2], in assay [4], in assay [11], in [12], in [6] and in assay [7] was inactive.
Regarding `CCC1(c2ccccc2)C(=O)N=C(O)NC1=O` (stereo unspecified), the molecule was classed as inactive in [4], in assay [12] and in [7].
